Experimental data from the supplement of paper PMC10849652.
The full data set covers some 7,900 targets. This sample favours those with a hit. About 0.6% of all pairs of compound and target were hits.

compound: c1cn2cc(-c3ccc4cn[nH]c4c3)nc(Nc3ccc(N4CCOCC4)cc3)c2n1 [entospletinib]; assay: log2 fold change, soluble protein after heating vs DMSO (PISA); higher = thermal stabilisation; K562 cells, 10 uM, 30 min; active = over 0.2 and 3.5 SD of the protein, either way, in both replicates (recomputed)
How it was run: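 Aliquots of K562 cells (2×10^6 cells/mL) treated with 10 μM compound for 30 min were heated for 3 min over 48°C-58°C. After pooling and extraction in PBS with 0.5% NP-40 at 4°C, soluble protein from a 21,000xg, 90 min spin was quantified by TMTpro 16plex LC-MS/MS with channel sums equalised. Thermal stability is expressed against control samples, from duplicates, as a log2 fold change.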

Chain of UniProt O43379 (O43379 whole entry, looked up): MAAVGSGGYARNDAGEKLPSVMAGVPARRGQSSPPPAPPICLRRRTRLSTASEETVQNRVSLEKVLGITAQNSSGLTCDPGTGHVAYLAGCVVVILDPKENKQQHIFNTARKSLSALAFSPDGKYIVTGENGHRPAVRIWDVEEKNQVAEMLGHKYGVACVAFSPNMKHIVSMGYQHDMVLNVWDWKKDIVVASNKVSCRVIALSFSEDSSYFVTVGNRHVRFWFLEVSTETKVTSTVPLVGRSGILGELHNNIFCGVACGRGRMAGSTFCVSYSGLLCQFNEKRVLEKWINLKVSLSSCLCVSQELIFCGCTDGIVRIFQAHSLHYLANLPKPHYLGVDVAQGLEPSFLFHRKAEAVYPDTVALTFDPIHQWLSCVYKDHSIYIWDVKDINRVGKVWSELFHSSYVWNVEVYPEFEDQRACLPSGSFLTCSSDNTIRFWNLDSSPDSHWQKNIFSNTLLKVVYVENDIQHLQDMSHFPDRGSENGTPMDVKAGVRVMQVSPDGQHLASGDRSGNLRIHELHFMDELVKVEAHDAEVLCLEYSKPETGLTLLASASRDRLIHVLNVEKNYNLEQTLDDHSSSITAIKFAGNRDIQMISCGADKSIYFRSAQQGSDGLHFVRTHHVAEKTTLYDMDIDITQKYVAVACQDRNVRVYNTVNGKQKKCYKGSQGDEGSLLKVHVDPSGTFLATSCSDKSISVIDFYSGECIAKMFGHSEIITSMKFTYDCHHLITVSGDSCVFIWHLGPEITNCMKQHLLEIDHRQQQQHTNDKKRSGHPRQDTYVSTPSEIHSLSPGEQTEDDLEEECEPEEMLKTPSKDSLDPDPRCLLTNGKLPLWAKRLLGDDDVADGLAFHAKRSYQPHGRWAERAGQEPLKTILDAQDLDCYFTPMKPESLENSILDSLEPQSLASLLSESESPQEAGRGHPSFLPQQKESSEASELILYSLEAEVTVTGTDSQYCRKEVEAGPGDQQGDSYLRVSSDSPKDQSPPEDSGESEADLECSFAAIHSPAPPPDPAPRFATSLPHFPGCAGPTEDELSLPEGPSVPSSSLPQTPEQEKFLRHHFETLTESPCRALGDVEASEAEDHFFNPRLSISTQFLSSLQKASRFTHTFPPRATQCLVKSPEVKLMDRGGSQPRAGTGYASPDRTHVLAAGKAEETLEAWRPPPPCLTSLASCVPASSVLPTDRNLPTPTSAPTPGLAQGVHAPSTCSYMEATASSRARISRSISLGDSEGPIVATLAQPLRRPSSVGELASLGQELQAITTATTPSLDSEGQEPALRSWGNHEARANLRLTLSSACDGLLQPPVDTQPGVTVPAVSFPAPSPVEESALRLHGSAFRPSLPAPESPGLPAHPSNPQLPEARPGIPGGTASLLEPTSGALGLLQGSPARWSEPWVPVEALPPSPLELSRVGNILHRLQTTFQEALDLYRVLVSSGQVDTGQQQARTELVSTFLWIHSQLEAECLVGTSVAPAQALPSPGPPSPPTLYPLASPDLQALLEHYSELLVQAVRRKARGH
Chain of UniProt Q9P253 (Q9P253 whole entry, looked up): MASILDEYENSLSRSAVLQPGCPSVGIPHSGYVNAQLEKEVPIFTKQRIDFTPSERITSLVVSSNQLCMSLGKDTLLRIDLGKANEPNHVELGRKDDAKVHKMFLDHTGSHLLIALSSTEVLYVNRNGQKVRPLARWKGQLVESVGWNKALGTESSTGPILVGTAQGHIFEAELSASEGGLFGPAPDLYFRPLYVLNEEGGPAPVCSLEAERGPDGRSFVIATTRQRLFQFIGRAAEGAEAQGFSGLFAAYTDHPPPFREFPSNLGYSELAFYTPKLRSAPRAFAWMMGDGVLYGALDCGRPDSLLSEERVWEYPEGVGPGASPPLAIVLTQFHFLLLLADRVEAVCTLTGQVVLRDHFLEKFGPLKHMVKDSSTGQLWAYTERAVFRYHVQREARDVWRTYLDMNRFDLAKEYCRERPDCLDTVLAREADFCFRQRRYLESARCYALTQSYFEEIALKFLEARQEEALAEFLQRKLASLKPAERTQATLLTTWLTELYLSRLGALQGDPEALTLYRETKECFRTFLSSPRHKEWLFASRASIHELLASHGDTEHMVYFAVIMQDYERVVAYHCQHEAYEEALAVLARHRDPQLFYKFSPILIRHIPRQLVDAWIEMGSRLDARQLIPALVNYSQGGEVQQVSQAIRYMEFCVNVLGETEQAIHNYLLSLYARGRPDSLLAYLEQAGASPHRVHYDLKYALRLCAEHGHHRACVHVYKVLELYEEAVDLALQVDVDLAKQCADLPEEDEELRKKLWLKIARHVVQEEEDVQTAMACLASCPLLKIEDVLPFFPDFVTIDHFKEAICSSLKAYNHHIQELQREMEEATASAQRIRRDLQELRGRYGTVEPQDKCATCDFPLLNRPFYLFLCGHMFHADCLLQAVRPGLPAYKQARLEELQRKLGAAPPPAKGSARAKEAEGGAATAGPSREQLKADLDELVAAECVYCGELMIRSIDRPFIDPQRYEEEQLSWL
Chain of UniProt Q9NX01 (Q9NX01 whole entry, looked up): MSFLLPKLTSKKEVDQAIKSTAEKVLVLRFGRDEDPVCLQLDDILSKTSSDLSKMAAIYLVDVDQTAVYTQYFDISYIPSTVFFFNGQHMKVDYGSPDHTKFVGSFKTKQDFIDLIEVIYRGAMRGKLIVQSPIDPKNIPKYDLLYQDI
Chain of UniProt P49754 (P49754 whole entry, looked up): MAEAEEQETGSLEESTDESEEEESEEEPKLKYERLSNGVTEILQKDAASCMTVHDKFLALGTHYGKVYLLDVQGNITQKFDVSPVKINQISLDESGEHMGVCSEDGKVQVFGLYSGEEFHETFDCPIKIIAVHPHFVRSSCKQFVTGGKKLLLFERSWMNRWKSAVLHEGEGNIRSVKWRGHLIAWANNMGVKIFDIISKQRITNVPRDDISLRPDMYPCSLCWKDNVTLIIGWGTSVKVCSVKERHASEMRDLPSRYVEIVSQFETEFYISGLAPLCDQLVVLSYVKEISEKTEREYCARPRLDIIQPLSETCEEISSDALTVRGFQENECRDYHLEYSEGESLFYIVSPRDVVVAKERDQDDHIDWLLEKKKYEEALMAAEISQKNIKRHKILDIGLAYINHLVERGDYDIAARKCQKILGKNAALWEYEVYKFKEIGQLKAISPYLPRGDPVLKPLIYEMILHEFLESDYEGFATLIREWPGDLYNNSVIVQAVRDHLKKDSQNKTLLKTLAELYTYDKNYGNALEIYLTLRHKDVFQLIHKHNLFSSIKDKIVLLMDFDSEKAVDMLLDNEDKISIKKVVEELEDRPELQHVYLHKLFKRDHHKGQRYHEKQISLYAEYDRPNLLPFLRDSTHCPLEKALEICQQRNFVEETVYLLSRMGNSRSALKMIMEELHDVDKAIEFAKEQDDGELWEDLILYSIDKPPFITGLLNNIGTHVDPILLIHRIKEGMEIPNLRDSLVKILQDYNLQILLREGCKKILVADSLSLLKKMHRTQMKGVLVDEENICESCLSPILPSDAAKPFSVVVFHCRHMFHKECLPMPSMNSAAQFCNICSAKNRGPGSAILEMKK
Chain of UniProt Q9P0T7 (Q9P0T7 whole entry, looked up): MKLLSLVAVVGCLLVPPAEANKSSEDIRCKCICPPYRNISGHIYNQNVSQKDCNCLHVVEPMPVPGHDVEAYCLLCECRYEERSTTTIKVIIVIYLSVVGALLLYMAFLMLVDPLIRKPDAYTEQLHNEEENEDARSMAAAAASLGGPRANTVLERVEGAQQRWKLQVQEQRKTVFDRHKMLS
Chain of UniProt P57081 (P57081 whole entry, looked up): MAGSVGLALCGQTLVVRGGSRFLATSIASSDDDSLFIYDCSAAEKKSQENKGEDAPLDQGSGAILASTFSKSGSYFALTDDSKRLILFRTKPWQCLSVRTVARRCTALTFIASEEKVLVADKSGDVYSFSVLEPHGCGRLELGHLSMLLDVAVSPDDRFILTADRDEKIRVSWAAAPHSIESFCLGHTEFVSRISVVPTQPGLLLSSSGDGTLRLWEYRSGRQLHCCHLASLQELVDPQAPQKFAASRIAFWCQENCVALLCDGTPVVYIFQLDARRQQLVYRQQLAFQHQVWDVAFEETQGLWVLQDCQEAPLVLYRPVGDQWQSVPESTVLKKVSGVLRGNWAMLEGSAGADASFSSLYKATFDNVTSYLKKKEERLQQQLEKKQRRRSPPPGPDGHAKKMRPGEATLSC
Chain of UniProt Q9Y5L0 (Q9Y5L0 whole entry, looked up): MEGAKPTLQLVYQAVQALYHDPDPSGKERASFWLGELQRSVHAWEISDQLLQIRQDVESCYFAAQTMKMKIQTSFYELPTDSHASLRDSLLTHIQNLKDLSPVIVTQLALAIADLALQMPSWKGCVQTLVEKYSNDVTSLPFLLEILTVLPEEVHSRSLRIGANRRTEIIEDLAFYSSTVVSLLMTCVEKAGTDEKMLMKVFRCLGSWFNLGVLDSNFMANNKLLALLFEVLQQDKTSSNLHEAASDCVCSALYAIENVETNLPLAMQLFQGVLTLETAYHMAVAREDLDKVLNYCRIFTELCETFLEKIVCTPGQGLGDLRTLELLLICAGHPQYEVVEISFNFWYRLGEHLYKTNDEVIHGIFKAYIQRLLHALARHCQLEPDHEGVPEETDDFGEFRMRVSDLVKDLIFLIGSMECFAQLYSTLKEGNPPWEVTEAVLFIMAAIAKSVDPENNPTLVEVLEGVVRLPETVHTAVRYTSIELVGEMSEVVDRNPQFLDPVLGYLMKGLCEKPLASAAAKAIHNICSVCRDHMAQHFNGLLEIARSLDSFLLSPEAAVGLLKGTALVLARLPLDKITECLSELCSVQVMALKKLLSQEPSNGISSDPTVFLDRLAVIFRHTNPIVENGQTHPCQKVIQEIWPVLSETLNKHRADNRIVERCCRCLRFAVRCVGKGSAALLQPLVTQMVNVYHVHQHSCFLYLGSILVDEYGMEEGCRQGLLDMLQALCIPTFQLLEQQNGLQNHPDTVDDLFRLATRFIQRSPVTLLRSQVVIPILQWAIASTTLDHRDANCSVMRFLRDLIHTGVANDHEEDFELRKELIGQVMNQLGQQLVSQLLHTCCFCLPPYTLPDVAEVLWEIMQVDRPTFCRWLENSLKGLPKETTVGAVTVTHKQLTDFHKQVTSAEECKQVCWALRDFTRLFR

log2 fold change, inactive:
TMEM9 (UniProt Q9P0T7) -0.05
VPS41 (UniProt P49754) 0.017
TRAPPC8 (UniProt Q9Y2L5) 0.004
WDR4 (UniProt P57081) -0.027
TNPO3 (UniProt Q9Y5L0) -0.048
WDCP (UniProt Q9H6R7) -0.024
VDAC1 (UniProt P21796) -0.012
WASH2P (UniProt Q6VEQ5) 0.015
U2AF1L5 (UniProt P0DN76) -0.497
UFL1 (UniProt O94874) -0.025
VPS18 (UniProt Q9P253) -0.07
TRAPPC3 (UniProt O43617) -0.013
WDR62 isoform 4 (UniProt O43379) -0.043
TMEM41A (UniProt Q96HV5) 0.042
TPP1 (UniProt O14773) -0.018
TNNC2 (UniProt P02585) -0.038
TXNL4B (UniProt Q9NX01) 0.002
VPS72 isoform 2 (UniProt Q15906) 0.112
TMEM263 (UniProt Q8WUH6) -0.032
XPNPEP1 isoform 3 (UniProt Q9NQW7) -0.027
UBLCP1 (UniProt Q8WVY7) -0.013
WASHC2A (UniProt Q641Q2) 0.03
TOP2A isoform 4 (UniProt P11388) 0.119
